Drawing on PubChem BioAssay (EPA / NIEHS), this text covers outcome and AC50 for 19 compounds.

Results filed as inconclusive are left out. The source made the active and inactive calls. The calls were made as follows: active = hit-call score of the fitted dose curve at least 0.9, where 1 is the maximum; inconclusive = response in the unintended direction; inactive = score below 0.9.

The target in assay [1] is human Adrenergic, Beta 3 Receptor (Adrb3), ADRB3 (gene 155) (UniProt P13945). The assay is described as follows: NVS_GPCR_hAdrb3: NovaScreen (NVS) G Protein-Coupled Receptor Assay for human Adrenergic, Beta 3 Receptor (Adrb3) (AID 2283262). Summed up: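 Membranes from SK-N-MC cells pretreated with isoproterenol and 8-bromo-cAMP were used in a radioligand competitive displacement binding assay. Binding was read by filter-based scintillation counting 1 hour after dosing. Primary screening was in duplicate at 25 uM, with concentration series in follow-up.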
human Adrenergic, Beta 3 Receptor (Adrb3), ADRB3 (gene 155), sequence (P13945 whole entry, looked up): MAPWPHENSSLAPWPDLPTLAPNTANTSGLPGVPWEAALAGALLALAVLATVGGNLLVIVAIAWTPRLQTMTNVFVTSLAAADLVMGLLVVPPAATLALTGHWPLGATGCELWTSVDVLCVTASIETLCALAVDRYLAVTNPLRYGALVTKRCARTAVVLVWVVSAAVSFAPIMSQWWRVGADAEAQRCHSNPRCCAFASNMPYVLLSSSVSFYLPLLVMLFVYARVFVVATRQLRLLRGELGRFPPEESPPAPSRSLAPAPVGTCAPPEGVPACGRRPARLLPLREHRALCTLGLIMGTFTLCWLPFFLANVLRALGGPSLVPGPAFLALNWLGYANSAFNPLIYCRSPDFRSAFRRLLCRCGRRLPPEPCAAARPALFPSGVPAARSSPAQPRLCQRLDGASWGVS

The target in assay [2] is D(1A) dopamine receptor (Homo sapiens) (UniProt P21728). The assay is described as follows: NVS_GPCR_hDRD1: NovaScreen (NVS) G Protein-Coupled Receptor Assay for human Dopamine Receptor D1 (DRD1) (AID 2283269). Summed up: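 HEK293-derived receptor preparation; radioligand competitive displacement; 1 h; filtration + scintillation counting. DMSO = negative control/baseline. Primary: 25 uM, duplicate; secondary: concentration–response for actives.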
D(1A) dopamine receptor (Homo sapiens), sequence (P21728 whole entry, looked up): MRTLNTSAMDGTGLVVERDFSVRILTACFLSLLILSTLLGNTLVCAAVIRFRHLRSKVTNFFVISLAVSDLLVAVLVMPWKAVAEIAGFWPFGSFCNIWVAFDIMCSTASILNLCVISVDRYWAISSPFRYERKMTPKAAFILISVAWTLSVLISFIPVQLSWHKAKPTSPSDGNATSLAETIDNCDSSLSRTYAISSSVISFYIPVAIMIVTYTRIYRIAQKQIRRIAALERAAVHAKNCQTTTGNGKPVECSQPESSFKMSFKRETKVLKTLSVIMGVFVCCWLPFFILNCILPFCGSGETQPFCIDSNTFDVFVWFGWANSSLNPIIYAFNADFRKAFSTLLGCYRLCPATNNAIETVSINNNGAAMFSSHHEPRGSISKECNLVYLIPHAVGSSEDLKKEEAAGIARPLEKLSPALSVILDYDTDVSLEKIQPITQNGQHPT

Assay [3] addresses human Muscarinic, M4 Receptor, CHRM4 (gene 1132) (UniProt P08173). The assay is described as follows: NVS_GPCR_hM4: NovaScreen (NVS) G Protein-Coupled Receptor Assay for human Muscarinic, M4 Receptor (AID 2283274). A digest of the protocol: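 Cell-free radioligand displacement using CHO-derived human M4 receptor protein, 1 h after dosing; bound radioactivity by filtration and scintillation counting. Primary screen single 25 uM duplicate, actives followed in concentration series.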

Assay [4] deals with Muscarinic acetylcholine receptor M2 (Homo sapiens) (UniProt P08172). The assay is described as follows: NVS_GPCR_hM2: NovaScreen (NVS) G Protein-Coupled Receptor Assay for human Muscarinic, M2 Receptor (AID 2283273). Summed up: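 Radioligand displacement on human M2 receptor membranes from CHO cells, 1 h incubation, filtration with scintillation counting. Primary screen in duplicate at 25 uM; actives retested in concentration series; loss of signal fitted versus DMSO.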
Muscarinic acetylcholine receptor M2 (Homo sapiens), sequence (P08172 whole entry, looked up): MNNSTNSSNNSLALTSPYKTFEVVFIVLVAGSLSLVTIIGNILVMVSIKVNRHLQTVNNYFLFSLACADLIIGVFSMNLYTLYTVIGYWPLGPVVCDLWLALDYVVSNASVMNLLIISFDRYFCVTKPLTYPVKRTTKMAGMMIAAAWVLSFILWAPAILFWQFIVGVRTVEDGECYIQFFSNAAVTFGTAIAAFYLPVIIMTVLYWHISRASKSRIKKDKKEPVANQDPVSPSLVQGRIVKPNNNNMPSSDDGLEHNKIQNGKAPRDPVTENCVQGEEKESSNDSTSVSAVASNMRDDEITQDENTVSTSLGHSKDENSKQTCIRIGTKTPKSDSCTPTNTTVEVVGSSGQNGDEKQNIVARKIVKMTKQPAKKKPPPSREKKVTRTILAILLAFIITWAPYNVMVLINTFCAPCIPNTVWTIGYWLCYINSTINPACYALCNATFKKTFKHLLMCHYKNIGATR

Assay [5] addresses human Leukotriene B4 Receptor 1 (LTB4-BLT1), LTB4R (gene 1241) (UniProt Q15722). The assay is described as follows: NVS_GPCR_hLTB4_BLT1: NovaScreen (NVS) G Protein-Coupled Receptor Assay for human Leukotriene B4 Receptor 1 (LTB4-BLT1) (AID 2283271). Summed up: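 Radioligand displacement binding on receptor extracted from human neutrophils, cell-free, 1 h after dosing; filter-based scintillation counting. Primary screen in duplicate at 25 uM, actives retested in concentration-response up to 50 uM; loss of signal versus DMSO.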

Assay [6] has as its target human Adrenergic, Alpha 2c Receptor (Adra2C), ADRA2C (gene 152) (UniProt P18825). Put plainly: NVS_GPCR_hAdra2C: NovaScreen (NVS) G Protein-Coupled Receptor Assay for human Adrenergic, Alpha 2c Receptor (Adra2C) (AID 2283259). Summed up:
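Radioligand binding on Sf9-expressed receptor membranes, 1 h after chemical dosing, filter-based scintillation read-out. Loss of binding fitted positively versus DMSO; primary duplicate screen at 25 uM, actives retested in concentration series.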

Assay [7] has as its target human Dopamine Receptor D4.4 (DRD4.4), DRD4 (gene 1815) (UniProt P21917). Put plainly: NVS_GPCR_hDRD4.4: NovaScreen (NVS) G Protein-Coupled Receptor Assay for human Dopamine Receptor D4.4 (DRD4.4) (AID 2283264). A digest of the protocol: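 Radioligand displacement on human DRD4.4 from CHO-derived membranes, 1 hour incubation, bound counts read by filtration and scintillation. Primary screen in duplicate at 25 uM; actives followed up in concentration series.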

Assay [8] has as its target human Dopamine Receptor D2 (DRD2), DRD2 (gene 1813) (UniProt P14416). The assay is described as follows: NVS_GPCR_hDRD2s: NovaScreen (NVS) G Protein-Coupled Receptor Assay for human Dopamine Receptor D2 (DRD2) (AID 2283266). Summed up:
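Radioligand displacement used human DRD2 membranes extracted from CHO cells and was read by filter-based scintillation counting after 1.5 hours. Primary screening was in duplicate at 25 uM. Loss of signal versus DMSO was fitted, with concentration series in follow-up.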

Assay [9] addresses Muscarinic acetylcholine receptor M3 (Homo sapiens) (UniProt P20309). The assay is described as follows: NVS_GPCR_hM3: NovaScreen (NVS) G Protein-Coupled Receptor Assay for human Muscarinic, M3 Receptor (AID 2283272). A digest of the protocol: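 Radioligand displacement binding on human M3 receptor in CHO-derived membranes, 1 h incubation, filter-based scintillation counting. Primary screen in duplicate at 25 uM; actives followed up in concentration series; loss of signal versus DMSO.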

Assay [10] deals with Beta-2 adrenergic receptor (Homo sapiens) (UniProt P07550). Put plainly: NVS_GPCR_hAdrb2: NovaScreen (NVS) G Protein-Coupled Receptor Assay for human Adrenergic, Beta 2 Receptor (Adrb2) (AID 2283261). Summed up: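 Filter-based radioligand binding using receptor prepared from CHO cells, 1 h incubation, scintillation counting. Primary screen in duplicate at 25 uM, actives retested in concentration series; loss of binding relative to DMSO.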
Beta-2 adrenergic receptor (Homo sapiens), sequence (P07550 whole entry, looked up): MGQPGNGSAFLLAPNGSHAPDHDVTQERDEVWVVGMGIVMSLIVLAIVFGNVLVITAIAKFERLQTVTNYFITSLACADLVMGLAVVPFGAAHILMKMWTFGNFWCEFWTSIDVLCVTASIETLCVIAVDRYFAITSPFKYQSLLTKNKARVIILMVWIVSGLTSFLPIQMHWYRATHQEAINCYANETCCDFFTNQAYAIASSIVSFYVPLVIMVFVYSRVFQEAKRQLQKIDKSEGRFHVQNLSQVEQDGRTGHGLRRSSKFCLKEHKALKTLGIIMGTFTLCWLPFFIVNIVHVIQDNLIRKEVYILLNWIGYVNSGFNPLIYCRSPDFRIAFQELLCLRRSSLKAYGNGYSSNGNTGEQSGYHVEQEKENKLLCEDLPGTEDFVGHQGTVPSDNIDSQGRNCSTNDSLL

Assay [11] has as its target human Endothelin Receptor Type A (ETA), EDNRA (gene 1909) (UniProt P25101). The assay is described as follows: NVS_GPCR_hETA: NovaScreen (NVS) G Protein-Coupled Receptor Assay for human Endothelin Receptor Type A (ETA) (AID 2283265). A digest of the protocol:
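Cell-free radioligand displacement using SH-SY5Y-derived protein, 3 h incubation, filter-based scintillation counting. Primary screen in duplicate at 25 uM; actives then run in concentration-response up to 50 uM; loss of binding fitted versus DMSO.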

Assay [12] concerns the target human Endothelin Receptor Type B (ETB), EDNRB (gene 1910) (UniProt P24530). The assay is described as follows: NVS_GPCR_hETB: NovaScreen (NVS) G Protein-Coupled Receptor Assay for human Endothelin Receptor Type B (ETB) (AID 2283267). Summed up:
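Human astrocytoma cell membranes; radioligand competitive binding read by filter scintillation counting 4 hours after dosing. Single-concentration duplicate screen at 25 uM, then singleton concentration-response up to 50 uM; loss of signal versus DMSO.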

Assay [13] addresses Muscarinic acetylcholine receptor M5 (Homo sapiens) (UniProt P08912). Put plainly: NVS_GPCR_hM5: NovaScreen (NVS) G Protein-Coupled Receptor Assay for human Muscarinic, M5 Receptor (AID 2283275). A digest of the protocol: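 Radioligand displacement on CHO-derived membrane preparations, 1 h, filter-based scintillation counting. Single-concentration duplicate screen at 25 uM; hits (e.g. 30% inhibition) retested in singleton concentration-response up to 50 uM. Loss of binding fitted versus DMSO.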

Assay [14] deals with human Neuropeptide Receptor Y1 (NPY1), NPY1R (gene 4886) (UniProt P25929). The assay is described as follows: NVS_GPCR_hNPY1: NovaScreen (NVS) G Protein-Coupled Receptor Assay for human Neuropeptide Receptor Y1 (NPY1) (AID 2283276). Summed up: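 Cell-free radioligand binding using receptor extracted from SK-N-MC cells, 1 h incubation, filter-based scintillation counting. Primary screen single concentration 25 uM in duplicate; actives followed in concentration series. Loss of bound signal scored versus DMSO.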

Assay [15] deals with human Neurokinin, NK2 Receptor, TACR2 (gene 6865) (UniProt P21452). The assay is described as follows: NVS_GPCR_hNK2: NovaScreen (NVS) G Protein-Coupled Receptor Assay for human Neurokinin, NK2 Receptor (AID 2283278).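 Also: actives reduce bound radioligand signal relative to DMSO baseline.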 Summed up: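 Filter-based scintillation counting measured radioligand bound to receptor extracted from CHO cells, 4 hours after compound addition. Chemicals screened first at 25 uM in duplicate, with actives retested in concentration series relative to DMSO.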
human Neurokinin, NK2 Receptor, TACR2 (gene 6865), sequence (P21452 whole entry, looked up): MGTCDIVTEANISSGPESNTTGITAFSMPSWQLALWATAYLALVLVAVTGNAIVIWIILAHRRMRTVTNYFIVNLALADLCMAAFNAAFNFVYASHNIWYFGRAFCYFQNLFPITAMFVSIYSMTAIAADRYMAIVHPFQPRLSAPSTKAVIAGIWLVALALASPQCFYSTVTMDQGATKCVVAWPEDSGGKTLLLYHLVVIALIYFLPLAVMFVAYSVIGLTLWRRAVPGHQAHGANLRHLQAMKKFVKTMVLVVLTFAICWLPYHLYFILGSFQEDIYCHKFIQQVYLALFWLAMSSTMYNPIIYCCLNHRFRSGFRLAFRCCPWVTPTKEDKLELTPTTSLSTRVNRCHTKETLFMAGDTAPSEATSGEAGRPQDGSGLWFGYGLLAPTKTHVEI

The target of assay [16] is human Neurotensin Receptor (NTS), NTSR1 (gene 4923) (UniProt P30989). Put plainly: NVS_GPCR_hNTS: NovaScreen (NVS) G Protein-Coupled Receptor Assay for human Neurotensin Receptor (NTS) (AID 2283279). Summed up:
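Radioligand displacement on human NTSR1 protein from CHO cells, cell-free, 1 h, filter-based scintillation counting. Primary screen at 25 uM in duplicate; hits rerun in concentration-response up to 50 uM.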

Assay [17] deals with human Histamine 1 Receptor (H1), HRH1 (gene 3269) (UniProt P35367). Put plainly: NVS_GPCR_hH1: NovaScreen (NVS) G Protein-Coupled Receptor Assay for human Histamine 1 Receptor (H1) (AID 2283268). A digest of the protocol:
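Cell-free radioligand displacement at human H1 receptor, 1 h, filter scintillation counting; primary screen 25 uM in duplicate, hits in concentration series; loss of binding fitted vs DMSO.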

The target of assay [18] is Muscarinic acetylcholine receptor M1 (Homo sapiens) (UniProt P11229). Put plainly: NVS_GPCR_hM1: NovaScreen (NVS) G Protein-Coupled Receptor Assay for human Muscarinic, M1 Receptor (AID 2283270). A digest of the protocol:
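Cell-free radioligand displacement using membrane protein extracted from CHO cells, read by filter-based scintillation counting 1 h after dosing. Loss of bound signal fitted versus DMSO; primary screen single concentration 25 uM in duplicate, actives followed by concentration series.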

In assay [19] the target is Type-1 angiotensin II receptor (Homo sapiens) (UniProt P30556). Put plainly: NVS_GPCR_hAT1: NovaScreen (NVS) G Protein-Coupled Receptor Assay for human Angiotensin II receptor type 1 (AT1) (AID 2283263). A digest of the protocol:
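Membranes from KAN-TS cells; radioligand competitive displacement, 3 h, filtration and scintillation counting. Single-point duplicate screen at 25 uM, then concentration-response up to 50 uM for hits; loss of signal fitted versus DMSO.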

Muscarinic acetylcholine receptor M5 (Homo sapiens), sequence (P08912 whole entry, looked up): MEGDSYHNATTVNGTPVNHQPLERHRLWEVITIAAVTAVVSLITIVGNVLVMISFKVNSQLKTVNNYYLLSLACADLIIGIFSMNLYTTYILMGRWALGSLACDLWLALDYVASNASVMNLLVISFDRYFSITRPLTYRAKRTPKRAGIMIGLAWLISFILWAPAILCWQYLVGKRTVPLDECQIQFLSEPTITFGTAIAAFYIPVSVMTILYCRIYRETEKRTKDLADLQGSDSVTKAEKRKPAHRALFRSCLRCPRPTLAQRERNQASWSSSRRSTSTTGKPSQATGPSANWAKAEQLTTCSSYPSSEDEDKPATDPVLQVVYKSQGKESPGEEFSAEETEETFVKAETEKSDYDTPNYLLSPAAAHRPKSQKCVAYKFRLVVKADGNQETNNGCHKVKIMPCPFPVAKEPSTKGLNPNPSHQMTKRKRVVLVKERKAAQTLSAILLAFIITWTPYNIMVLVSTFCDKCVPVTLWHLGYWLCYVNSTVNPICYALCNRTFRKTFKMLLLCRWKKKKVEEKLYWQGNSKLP
human Dopamine Receptor D4.4 (DRD4.4), DRD4 (gene 1815), sequence (P21917 whole entry, looked up): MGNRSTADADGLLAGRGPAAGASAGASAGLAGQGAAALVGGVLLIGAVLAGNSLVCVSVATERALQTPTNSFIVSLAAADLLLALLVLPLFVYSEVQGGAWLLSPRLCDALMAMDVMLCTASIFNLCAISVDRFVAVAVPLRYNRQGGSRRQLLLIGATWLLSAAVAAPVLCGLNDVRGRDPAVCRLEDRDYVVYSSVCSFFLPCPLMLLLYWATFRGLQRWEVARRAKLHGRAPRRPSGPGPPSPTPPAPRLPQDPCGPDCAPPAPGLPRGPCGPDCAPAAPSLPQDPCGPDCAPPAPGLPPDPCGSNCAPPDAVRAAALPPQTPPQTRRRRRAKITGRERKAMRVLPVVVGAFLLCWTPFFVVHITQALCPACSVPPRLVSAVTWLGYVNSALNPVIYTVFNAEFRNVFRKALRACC
human Dopamine Receptor D2 (DRD2), DRD2 (gene 1813), sequence (P14416 whole entry, looked up): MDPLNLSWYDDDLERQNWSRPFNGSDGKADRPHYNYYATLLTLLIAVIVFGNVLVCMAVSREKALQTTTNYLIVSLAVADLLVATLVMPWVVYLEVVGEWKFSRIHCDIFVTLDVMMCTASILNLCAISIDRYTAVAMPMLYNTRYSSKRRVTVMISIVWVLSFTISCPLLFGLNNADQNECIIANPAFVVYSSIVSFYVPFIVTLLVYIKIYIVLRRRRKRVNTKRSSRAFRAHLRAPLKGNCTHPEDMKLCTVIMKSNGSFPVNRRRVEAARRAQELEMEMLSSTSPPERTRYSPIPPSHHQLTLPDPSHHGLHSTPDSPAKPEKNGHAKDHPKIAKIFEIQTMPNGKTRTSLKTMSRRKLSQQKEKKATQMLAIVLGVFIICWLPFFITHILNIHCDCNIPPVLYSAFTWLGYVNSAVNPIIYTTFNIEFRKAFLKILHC
human Endothelin Receptor Type B (ETB), EDNRB (gene 1910), sequence (P24530 whole entry, looked up): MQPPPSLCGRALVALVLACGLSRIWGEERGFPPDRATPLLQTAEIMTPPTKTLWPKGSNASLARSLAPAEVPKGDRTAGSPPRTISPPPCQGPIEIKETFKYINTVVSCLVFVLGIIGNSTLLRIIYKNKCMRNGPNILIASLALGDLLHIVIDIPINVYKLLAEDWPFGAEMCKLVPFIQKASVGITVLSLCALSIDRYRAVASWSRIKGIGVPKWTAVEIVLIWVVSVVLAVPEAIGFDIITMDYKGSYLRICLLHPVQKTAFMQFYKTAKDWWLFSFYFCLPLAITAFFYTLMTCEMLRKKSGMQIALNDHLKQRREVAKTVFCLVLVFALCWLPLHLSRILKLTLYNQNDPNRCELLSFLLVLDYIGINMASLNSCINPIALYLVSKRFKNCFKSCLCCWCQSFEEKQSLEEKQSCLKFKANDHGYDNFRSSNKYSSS
human Muscarinic, M4 Receptor, CHRM4 (gene 1132), sequence (P08173 whole entry, looked up): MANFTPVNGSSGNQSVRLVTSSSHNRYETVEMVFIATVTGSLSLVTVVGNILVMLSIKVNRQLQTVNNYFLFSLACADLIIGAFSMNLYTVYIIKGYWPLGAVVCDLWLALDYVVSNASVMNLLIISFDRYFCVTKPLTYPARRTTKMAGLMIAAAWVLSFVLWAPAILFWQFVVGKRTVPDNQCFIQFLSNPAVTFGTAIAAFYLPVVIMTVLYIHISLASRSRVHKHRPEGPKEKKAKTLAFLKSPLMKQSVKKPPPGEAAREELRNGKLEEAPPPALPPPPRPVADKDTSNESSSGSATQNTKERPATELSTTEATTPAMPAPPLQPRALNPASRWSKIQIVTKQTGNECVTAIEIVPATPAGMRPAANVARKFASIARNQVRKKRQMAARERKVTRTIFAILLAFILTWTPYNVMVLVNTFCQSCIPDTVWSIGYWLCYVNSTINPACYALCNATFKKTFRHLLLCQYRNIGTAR
human Adrenergic, Alpha 2c Receptor (Adra2C), ADRA2C (gene 152), sequence (P18825 whole entry, looked up): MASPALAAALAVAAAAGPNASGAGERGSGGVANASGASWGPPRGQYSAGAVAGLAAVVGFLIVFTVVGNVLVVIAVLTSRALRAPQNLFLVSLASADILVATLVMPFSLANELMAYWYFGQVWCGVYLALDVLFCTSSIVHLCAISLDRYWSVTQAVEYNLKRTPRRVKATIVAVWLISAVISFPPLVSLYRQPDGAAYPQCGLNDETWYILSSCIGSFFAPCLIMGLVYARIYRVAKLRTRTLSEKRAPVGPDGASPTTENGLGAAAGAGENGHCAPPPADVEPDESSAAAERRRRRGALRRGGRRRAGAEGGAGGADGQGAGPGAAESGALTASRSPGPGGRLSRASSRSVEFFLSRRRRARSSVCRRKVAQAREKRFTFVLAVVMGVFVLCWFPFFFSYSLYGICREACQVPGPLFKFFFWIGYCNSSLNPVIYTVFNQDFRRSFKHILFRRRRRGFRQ

In the case of `Cn1cnc2c1c(=O)[nH]c(=O)n2C`, the compound was called inactive in assay [1], in assay [2] and in [3].
As to `CCCCCCCCCC[N+](C)(C)[O-]`, in assay [1], the result was inactive.
Broadly, the AC50 is the concentration giving half of the maximal activity seen. Consider `CO[C@@H]1COCC[C@@H]1N[C@@H]1CC[C@@](C(=O)N2CCc3ncc(C(F)(F)F)cc3C2)(C(C)C)C1`, for which the AC50 in [4] is 12.3 µM (active); in [3], 25 µM (active).
With `CCCCC(CC)CO` (configuration not stated), in assay [5], the compound was called inactive.
In the case of `O=C(O)c1[nH]n(-c2ccc(S(=O)(=O)O)cc2)c(=O)c1N=Nc1ccc(S(=O)(=O)O)cc1`, the call in assay [6], in assay [8], in assay [9] and in [4] was inactive. The AC50 in [7] was 16.5 µM (active); in [2], 19.2 µM (active).
As to `COC(=O)[C@H]1[C@H]2C[C@@H]3c4[nH]c5cc(OC)ccc5c4CCN3C[C@H]2C[C@@H](OC(=O)c2cc(OC)c(OC)c(OC)c2)[C@@H]1OC`, the concentration at half-maximal activity (AC50) in [10] was 12.1 µM (active).
As to `CCN(CC)CCOc1ccc(C(=C(Cl)c2ccccc2)c2ccccc2)cc1`, the AC50 was 1.58 µM (active) in assay [6]; 18.2 µM (active) in [10]; 17.3 µM (active) in assay [7]; 29.1 µM (active) in [11]; 1.79 µM (active) in [8]; 32.3 µM (active) in assay [12]. Further, the half-maximal activity concentration (AC50) was 2.28 µM (active) in [2]; 4.2 µM (active) in [3]; 2.53 µM (active) in assay [13]; 31.8 µM (active) in assay [14]; 9.71 µM (active) in assay [15]. Besides, the result in assay [1] and in assay [16] was inactive.
For `Cc1c(C)c2c(c(C)c1O)CCC(C)(COc1ccc(CC3SC(=O)NC3=O)cc1)O2` (configuration not stated), the call in assay [8] was inactive.
In the case of `Oc1ccc(O)cc1`, in assay [14], the concentration at half-maximal activity (AC50) was 10.8 µM (active). In [15], the result was inactive.
As for `COc1ccc(OC(F)(F)F)cc1CN[C@H]1CCCN[C@H]1c1ccccc1`, the AC50 in assay [6] was 10.6 µM (active); in assay [1], 20.5 µM (active); in assay [2], 25 µM (active); in [13] it was 9.18 µM (active); in assay [15], 13.5 µM (active). Also, the result in assay [8] was inactive.
As to `NCCOCCOCCN`, the compound was called inactive in assay [12].
As to `Nc1nc(=S)c2[nH]cnc2[nH]1`, the AC50 in [15] is 44.4 µM (active).
In the case of `Cc1cc(SC2=C(O)C[C@@](CCc3ccc(N)cc3)(C(C)C)OC2=O)c(C(C)(C)C)cc1CO`, the compound was classed as inactive in [8], in [17], in [2], in assay [18], in assay [3] and in assay [13].
For `NC(=Nc1ccccc1)Nc1ccccc1`, the figures for the concentration at half-maximal activity (AC50) in assay [4] and in [3] were 19.8 µM (active) and 14.9 µM (active), respectively.
For the compound `CCC(C)N(C)C(=O)c1cc2ccccc2c(-c2ccccc2Cl)n1` (configuration not stated), the concentration at half-maximal activity (AC50) in [19], in assay [17] and in [15] was 15.9 µM (active) throughout.
On to `O=NO`, for which the compound was classed as inactive in [3].
For `CCc1nc(N)nc(N)c1-c1ccc(Cl)cc1`, the call in [10], in assay [9] and in assay [3] was inactive. The concentration at half-maximal activity (AC50) is 5.9 µM (active) in assay [7], 4.73 µM (active) in [2] and 13.9 µM (active) in assay [4].
Take `O=C(NS(=O)(=O)/C=C/c1cccs1)c1ccc(F)cc1Br`: in assay [12], the outcome was inactive.
Consider `CN(C)C(=O)NC1(c2ccccc2)CCN(CC[C@@]2(c3ccc(F)c(F)c3)CN(C(=O)c3ccccc3)CCO2)CC1`, for which, in assay [8], the call was inactive. Also, the AC50 in assay [4] is 9.11 µM (active); in assay [3], 16.9 µM (active); in [13], 12.8 µM (active); in assay [15] it was 0.00564 µM (active).
